Screens from PubChem.
A selection: hits, their analogues and other compounds. The true share with any hit is near 10%.
CCT modulator – changes cytosolic chaperonin activity; AID 651819; activity change, % (test concentration not listed), hits read low; 360,000 tested, 0.3% active; purified chaperonin ATPase assay, HTRF ADP detection, 30 min; in the data active = activity change below about -30%
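TRiC at 40 or 20 nM final (batch-dependent) in 30 mM Tris pH 7.4, 100 mM KCl, 5 mM MgCl2, 1 mM DTT, with compound at single 76 uM and 10 uM ATP, 30 min at 37 deg C. ADP detected by HTRF Transcreener, 665/615 ratio.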
VDR inhibitor – blocks the human vitamin D receptor; Potency, µM, hits mostly inhibitors; P11473; 400,000 tested, 0.93% active; VDR-SRC2-3 peptide fluorescence polarization, 2 h
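After 23 nl compound addition and a short centrifugation, plates sat for 2 hours at ambient temperature; polarization of fluorescence then indicated loss of VDR binding to peptide SRC2-3.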
Mm-Cpn inhibitor – inhibitors of Methanococcus maripaludis chaperonin TRiC (MmCpn) | Potency, µM (series often up to 76.9 µM), hits mostly inhibitors | 330,000 tested, 0.031% active | AID 504842 | purified Mm-Cpn ATPase, ADP Transcreener TR-FRET; note: nearly all actives have a fitted effect of over 80% in size
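ATPase read-out: TR-FRET ADP immunoassay (anti-ADP Eu cryptate vs ADP-d2), ex 320 nm, em 590/665 nm; signal drops as ADP forms. Enzyme 25 nM, ATP 10 uM, 30 min at 37°C after 10 min compound preincubation.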
Sfp PPTase inh – inhibitors of Bacillus subtilis Sfp phosphopantetheinyl transferase; Potency, µM, actives largely listed as inhibitors; Q9F4F7; 310,000 tested, 3.5% active; AID 1490; Biochemical Sfp PPTase activity, qHTS;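 note: the enzyme is Sfp with the accession as filed and its product quenches rhodamine fluorescence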
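Fluorescence-quenching assay with 15 nM Sfp, 5 uM rhodamine-CoA and 12.5 uM BHQ-2-labelled ybbR peptide in pH 7.6 Hepes/MgCl2 buffer. Enzyme was pre-incubated with compound for 15 min at room temperature. Rate was taken from the 30-min fluorescence change (525/598 nm).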
PLK1 PBD block – inhibitors of human PLK1 polo-box domain binding. P53350. Plk1 PBD binding of FITC phosphopeptide, fluorescence polarization. Potency, µM, hits mostly inhibitors. 360,000 tested, 2.8% active; note: series mostly up to about 57 µM; nearly all actives have a fitted effect of over 65% in size
Target sequence (P53350 whole entry, looked up, the tested form may be a part): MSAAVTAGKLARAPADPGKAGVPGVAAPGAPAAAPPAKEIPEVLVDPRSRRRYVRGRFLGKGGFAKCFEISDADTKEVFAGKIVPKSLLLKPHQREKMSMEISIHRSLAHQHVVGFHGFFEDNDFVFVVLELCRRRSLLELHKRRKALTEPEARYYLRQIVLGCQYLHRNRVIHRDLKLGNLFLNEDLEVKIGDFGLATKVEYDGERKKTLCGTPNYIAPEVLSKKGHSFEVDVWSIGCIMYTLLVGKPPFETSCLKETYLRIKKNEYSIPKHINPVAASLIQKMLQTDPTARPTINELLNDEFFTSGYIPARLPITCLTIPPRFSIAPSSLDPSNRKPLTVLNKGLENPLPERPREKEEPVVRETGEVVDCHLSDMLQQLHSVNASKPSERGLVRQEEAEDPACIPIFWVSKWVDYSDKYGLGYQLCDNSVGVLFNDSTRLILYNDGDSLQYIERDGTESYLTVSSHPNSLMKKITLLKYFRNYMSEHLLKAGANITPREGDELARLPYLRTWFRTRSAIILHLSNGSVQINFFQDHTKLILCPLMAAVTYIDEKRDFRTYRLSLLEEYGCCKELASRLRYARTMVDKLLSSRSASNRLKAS
G9a block – blocks human histone lysine methyltransferase G9a; G9a H3K9 monomethylation, AlphaScreen, 2 h; Potency, µM (titrated, usually from 102 µM), most hits filed as inhibitors; 350,000 tested, 8.8% active; note: nearly all actives have a fitted effect of over 75% in size
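G9a (20 nM) preincubated 15 min RT with compounds, then 500 nM biotinylated H3K9 peptide and 20 uM SAM added; 2 h RT reaction. Monomethyl-H3K9 product detected by AlphaScreen with anti-H3K9me1 antibody, streptavidin donor and anti-rabbit IgG acceptor beads.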
Large screens that a line does not name were inactive. Unless noted, calls come from the whole dose curve; as a rule, active = well fitted curve in the direction sought with a large enough effect; inconclusive = small, poorly fitted or top-dose-only effect, or another doubt; inactive = no such curve, though single readings can be large; an effect the other way counts as inactive or inconclusive.

COc1cccc(CSc2nc3n(n2)C(c2ccccc2C)C(C(=O)Nc2ccccc2OC)=C(C)N3)c1 (configuration not stated)	none (no result: CCT modulator, Mm-Cpn inhibitor, Sfp PPTase inh, PLK1 PBD block)
O=C1CC(c2ccco2)CC2=C1C=Nc1ccccc1N2 (configuration not stated)	Sfp PPTase inh inconclusive, G9a block inconclusive
Cc1ccc(S(=O)(=O)n2nc(C)cc2N)cc1	none
CCOc1ccc(N(C)C(=O)C2CCN(S(=O)(=O)c3ccc4c(c3)CCCN4C(C)=O)CC2)cc1	none (no result: CCT modulator, Mm-Cpn inhibitor, Sfp PPTase inh, PLK1 PBD block)
CCCc1nn2c(=O)cc(COC(=O)c3ccccc3NC(=O)COc3ccccc3F)nc2s1	none (no result: CCT modulator, Mm-Cpn inhibitor, Sfp PPTase inh, PLK1 PBD block)
O=C(CSc1nc2ncc(Cl)cc2[nH]1)Nc1cccc(F)c1	G9a block 50.1µM
CCCN1CCc2[nH]c(=S)[nH]c(=O)c2C1	Sfp PPTase inh 50.1µM, G9a block 31.6µM
Cc1ccc(OCCCC(=O)Nc2cc(S(=O)(=O)N3CCOCC3)ccc2N2CCOCC2)cc1	G9a block 56µM (no result: Sfp PPTase inh)
COc1cccc(Nc2ncc3nc(-c4ccc(Cl)cc4)c(=O)n(C4CC4)c3n2)c1	none (no result: CCT modulator, Mm-Cpn inhibitor, PLK1 PBD block)
C#CCn1c(=NC(=O)CN2C(=O)CCC2=O)sc2cc(S(N)(=O)=O)ccc21	none
COC(=O)c1ccc(NC(=O)C(=O)NCCc2csc(-c3ccc(F)cc3)n2)cc1	none (no result: CCT modulator, Mm-Cpn inhibitor, Sfp PPTase inh, PLK1 PBD block)
COc1cc2nc(N3CCN(C(=O)OCc4ccccc4)[C@H](C(=O)NC(C)(C)C)C3)nc(N)c2cc1OC	G9a block 7.1µM
Cc1ccc(-c2cc(C(=O)Nc3ccc(S(=O)(=O)Nc4nc(C)cc(C)n4)cc3)c3ccccc3n2)cc1	Mm-Cpn inhibitor inconclusive, G9a block 50.1µM
COc1ccccc1CN1CCC2(CC1)CCN(C(=O)c1csnn1)CC2	none (no result: CCT modulator, Mm-Cpn inhibitor, PLK1 PBD block)
COc1cc(NC(=O)c2c(C)nn(-c3ccc(F)cc3)c2-n2cccc2)cc(OC)c1	none (no result: CCT modulator, Mm-Cpn inhibitor, Sfp PPTase inh, PLK1 PBD block)
COc1cccc(Cn2c(=O)c(C)nc3cnc(N(C)C)nc32)c1	none (no result: CCT modulator, Mm-Cpn inhibitor, PLK1 PBD block)
COC(=O)c1ccccc1S(=O)(=O)N1CCC(C(=O)OCC(=O)NC2CCCCC2C)CC1 (configuration not stated)	G9a block 20µM (no result: Sfp PPTase inh)
COc1ccc(NC(=S)N(CCC(C)C)C2CCN(C(C)C)CC2)cc1	none
N#Cc1cccc(-c2nc(NCc3ccccc3)c3ccccc3n2)c1	VDR inhibitor 45µM (no result: CCT modulator, Mm-Cpn inhibitor, PLK1 PBD block)
O=C(CS(=O)(=O)c1ccccc1)c1cc2ccccc2oc1=O	PLK1 PBD block inconclusive
COc1ccc(NC(=O)N2CC3(CCN(C(=O)c4ccco4)CC3)C2)cc1	none (no result: CCT modulator, Mm-Cpn inhibitor, PLK1 PBD block)
NS(=O)(=O)c1ccc(NC(=O)COC(=O)C2CCCCC2)cc1	none
Cc1ccc(NC(=O)CN2C(=O)COc3ccc(S(=O)(=O)N4CCOCC4)cc32)c(Cl)c1	none (no result: CCT modulator, Mm-Cpn inhibitor, Sfp PPTase inh, PLK1 PBD block)
O=C(Nc1cccc(Cl)c1)Nc1cccc(Cl)c1	none
CCCCN(CC)C(=O)c1oc2ccc(S(=O)(=O)N3CCCC3)cc2c1C	VDR inhibitor inconclusive, PLK1 PBD block 30µM
CCS(=O)(=O)N1CCN(C(C)CCc2ccccc2)CC1 (configuration not stated)	G9a block inconclusive
CN1CCc2nc3sc(C(=O)Nc4cccc(C#N)c4)c(N)c3cc2C1	G9a block 16µM (no result: CCT modulator, Mm-Cpn inhibitor, Sfp PPTase inh, PLK1 PBD block)
COC(=O)c1ccc(-c2noc(CN(Cc3nccn3C)C(C)C)n2)cc1	Mm-Cpn inhibitor inconclusive, PLK1 PBD block 17µM
Fc1ccc2c(c1)-c1c(cnc3cc(-c4ccc(Cl)cc4)nn13)CO2	none (no result: CCT modulator, Mm-Cpn inhibitor, Sfp PPTase inh, PLK1 PBD block)
O=C(O)c1ccccc1C(=O)NCC(O)c1ccccc1 (configuration not stated)	G9a block 7.94µM
COc1cccc(N2CCN(S(=O)(=O)c3cccc4nsnc34)CC2)c1	G9a block 56µM
CN(N)c1ccc2c(C(F)(F)F)cc(C(F)(F)F)nc2n1	Sfp PPTase inh inconclusive, PLK1 PBD block 24µM
Cc1ccc(-n2ncc(C(=O)NCc3cccs3)c2C2CCN(C(=O)OC(C)(C)C)CC2)cc1C	none (no result: CCT modulator, Mm-Cpn inhibitor, Sfp PPTase inh, PLK1 PBD block)
COc1ccc(N/N=C(/C#N)S(=O)(=O)C(C)(C)C)cc1	G9a block 50µM
C=CCn1c(SCc2ccc(Cl)cc2)nc2c1c(=O)[nH]c(=O)n2C	G9a block inconclusive
COc1cccc(C(=O)NCCS(=O)(=O)N2CCN(C(=O)c3ccco3)CC2)c1	G9a block 14µM (no result: Sfp PPTase inh)
